M18AAP inhibitor – blocks P. falciparum M18 aspartyl aminopeptidase; recombinant PfM18AAP, H-Glu-NHMec fluorogenic cleavage; inhibition, % at 7.35 µM; 290,000 compounds, 1.2% hits;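 active = inhibition above the campaign mean inhibition over all tested compounds plus 3 SD, cut at about 28% in these data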
pPAFAH FP inh – pPAFAH (human) enzyme inhibition. Q13093. 330,000 compounds, 1.5% hits. recombinant pPAFAH, FP-rhodamine probe fluorescence polarization. inhibition, % at 3.39 µM;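 active = inhibition above the mean inhibition across the screen plus 3 SD, cut at about 25% in these data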;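 also: inhibitors block binding of the rhodamine activity-based probe so polarization drops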
PAFAH1B2 FP inh – blocks human PAF acetylhydrolase 1b catalytic subunit 2 | 340,000 compounds, 1.2% hits | recombinant PAFAH1B2, FP-rhodamine activity probe, fluorescence polarization | AID 492953 | inhibition, % at 3.39 µM;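 active = inhibition above the mean of all tested compounds plus 3 SD, cut at about 24% in these data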
Target sequence (P68402 whole entry, looked up): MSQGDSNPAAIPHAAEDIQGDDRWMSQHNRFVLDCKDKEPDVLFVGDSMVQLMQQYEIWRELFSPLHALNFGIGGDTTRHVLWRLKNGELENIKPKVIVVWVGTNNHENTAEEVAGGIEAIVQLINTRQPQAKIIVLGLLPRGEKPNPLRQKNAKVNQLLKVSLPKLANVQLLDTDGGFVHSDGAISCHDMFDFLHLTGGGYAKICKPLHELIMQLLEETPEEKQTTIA
PAFAH1B3 inh – blocks human PAF acetylhydrolase 1B catalytic subunit 3; Q15102; recombinant PAFAH1B3, FP-rhodamine probe, fluorescence polarization; inhibition, % at 3.39 µM; 340,000 compounds, 0.28% hits;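 active = inhibition above the screen-wide average of all tested compounds plus 3 SD, cut at about 25% in these data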
Target sequence (Q15102 whole entry, looked up): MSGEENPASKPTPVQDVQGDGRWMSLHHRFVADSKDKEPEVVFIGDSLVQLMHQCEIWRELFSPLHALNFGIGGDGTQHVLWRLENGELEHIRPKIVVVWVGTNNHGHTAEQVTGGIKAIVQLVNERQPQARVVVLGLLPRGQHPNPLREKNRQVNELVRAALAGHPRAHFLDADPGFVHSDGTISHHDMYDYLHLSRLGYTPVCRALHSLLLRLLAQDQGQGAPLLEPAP
PAFAH2 inh – inhibitors of human PAFAH2. recombinant PAFAH2, FP-rhodamine activity probe, fluorescence polarization. AID 492956. inhibition, % at 3.39 µM. 340,000 compounds, 0.99% hits;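 active = inhibition above the mean over all tested compounds plus 3 SD, cut at about 30% in these data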;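 also: inhibitors block probe labeling of enzyme so polarization drops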
Pemphigus Ab inh – inhibitors of pemphigus antibody binding to human desmoglein-3; P32926; DSG3-coupled beads, scFv-anti-DSG3-GFP binding, flow cytometry; stronger effect = lower value; binding (percent of control), % at 10 µM; 310,000 compounds, 0.48% hits;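 active = binding more than 3 SD below its plate's average and above zero; inconclusive = below that plate limit but binding exactly zero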
Numbers stand for hits. This is a sample that favours compounds with a hit; in the whole collection about 3.8% have one here.

Results for Cc1ccccc1CSCC(=O)NC(=O)NCc1ccco1 ?
M18AAP inhibitor: inactive; pPAFAH FP inh: inactive; PAFAH1B2 FP inh: inactive; PAFAH1B3 inh: inactive; PAFAH2 inh: inactive; Pemphigus Ab inh: inactive

How did CC(C)=NNc1cc([N+](=O)[O-])cc2c1C(=O)N(C)S2=O (stereo unspecified) do in these assays?
M18AAP inhibitor: 30; pPAFAH FP inh: inactive; PAFAH1B2 FP inh: inactive; PAFAH1B3 inh: inactive; PAFAH2 inh: inactive; Pemphigus Ab inh: inactive

How did CCc1ccc([C@H]2C(C(=O)O)=C[C@@H](C(C)(C)C)N2S(=O)(=O)c2ccc(C)cc2)cc1 do in these assays?
pPAFAH FP inh: inactive; PAFAH1B2 FP inh: inactive; PAFAH1B3 inh: inactive; PAFAH2 inh: inactive; Pemphigus Ab inh: inactive

What do the screens show for `CCCc1ccc2oc(C(=O)N3CCCC3)c(C)c2c1`?
M18AAP inhibitor: inactive; pPAFAH FP inh: inactive; PAFAH1B2 FP inh: inactive; PAFAH1B3 inh: inactive; PAFAH2 inh: inactive; Pemphigus Ab inh: inactive

What do the screens show for `CSc1nc(NCCCN(C)C)c2c3c(sc2n1)CN(C)CC3`?
M18AAP inhibitor: 29

Results for CC(Oc1ccc(Cl)cc1)c1ccnn1S(=O)(=O)c1ccccc1 (stereo unspecified) ?
M18AAP inhibitor: inactive; pPAFAH FP inh: inactive; PAFAH1B2 FP inh: 51; PAFAH1B3 inh: inactive; PAFAH2 inh: inactive

How did N#C/C(=C\c1cccnc1)c1nc2c(s1)CCCC2 do in these assays?
M18AAP inhibitor: inactive; pPAFAH FP inh: inactive; PAFAH1B2 FP inh: inactive; PAFAH1B3 inh: inactive; PAFAH2 inh: inactive; Pemphigus Ab inh: inactive

Results for COC(=O)c1cccc(NC(=O)c2nn(C(C)C)c(=O)c3ccccc23)c1 ?
M18AAP inhibitor: inactive; pPAFAH FP inh: 25; PAFAH1B2 FP inh: inactive; PAFAH1B3 inh: inactive; PAFAH2 inh: inactive; Pemphigus Ab inh: inactive

What do the screens show for `O=C(c1cccc(Oc2ccccc2)c1)N1CCOCC1`?
M18AAP inhibitor: inactive; pPAFAH FP inh: inactive; PAFAH1B2 FP inh: inactive; PAFAH1B3 inh: inactive; PAFAH2 inh: inactive; Pemphigus Ab inh: inactive

Results for O=C(NCC1CCCO1)c1ccc2c(c1)C(=O)N(c1cccc([N+](=O)[O-])c1)C2=O (stereo unspecified) ?
M18AAP inhibitor: inactive; pPAFAH FP inh: inactive; PAFAH1B2 FP inh: inactive; PAFAH1B3 inh: inactive; PAFAH2 inh: inactive; Pemphigus Ab inh: 41

What do the screens show for `COc1cccc(CN(C)C(=O)C2CCCN(C(=O)c3ccc(Cl)cc3)C2)c1` (stereo unspecified)?
Pemphigus Ab inh: inactive

What do the screens show for `O=S(=O)(c1ccccc1)N1CCC(O)(CSc2ccc(Cl)cc2)CC1`?
M18AAP inhibitor: inactive; pPAFAH FP inh: inactive; PAFAH1B2 FP inh: inactive; PAFAH1B3 inh: inactive; PAFAH2 inh: inactive

How did CCCC#Cc1cnc2c(c1)C(=O)N([C@H](C)CO)C[C@H](C)[C@@H](CN(C)C(=O)CCN1CCCCC1)O2 do in these assays?
Pemphigus Ab inh: inactive

Results for Cc1c(C(=O)N2CCCCC2)c(S(=O)(=O)N2CCN(c3ccc(Cl)cc3)CC2)c(C)n1C ?
M18AAP inhibitor: inactive; pPAFAH FP inh: 25.1; PAFAH1B2 FP inh: inactive; PAFAH1B3 inh: inactive; PAFAH2 inh: inactive; Pemphigus Ab inh: inactive

Results for O=C(COC(=O)Cc1ccsc1)Nc1ccc(Cl)cn1 ?
pPAFAH FP inh: 27.8; PAFAH1B2 FP inh: inactive; PAFAH1B3 inh: inactive; PAFAH2 inh: inactive; Pemphigus Ab inh: inactive

How did CCCCSCCCNC(=S)Nc1ccccc1C do in these assays?
M18AAP inhibitor: inactive; pPAFAH FP inh: inactive; PAFAH1B2 FP inh: inactive; PAFAH1B3 inh: inactive; PAFAH2 inh: inactive

What do the screens show for `Cc1ccc(S(=O)(=O)Oc2ccc(/C=C3/C(=N)N4C(=NC3=O)SN=C4S(C)(=O)=O)cc2)cc1`?
M18AAP inhibitor: inactive; pPAFAH FP inh: inactive; PAFAH1B2 FP inh: 50; PAFAH1B3 inh: inactive; PAFAH2 inh: inactive; Pemphigus Ab inh: inactive

How did Cc1cc(C)c(C(=O)COC(=O)c2cccc(S(=O)(=O)N3CCOCC3)c2)cc1C do in these assays?
Pemphigus Ab inh: inactive

What do the screens show for `Cc1onc(-c2ccccc2)c1C(=O)NC(=S)Nc1sc2c(c1C#N)CCCC2`?
M18AAP inhibitor: inactive; pPAFAH FP inh: inactive; PAFAH1B2 FP inh: inactive; PAFAH1B3 inh: inactive; PAFAH2 inh: inactive; Pemphigus Ab inh: inactive

What do the screens show for `O=C(NNS(=O)(=O)c1ccc2ccccc2c1)c1cc(-c2ccccn2)nc2ccccc12`?
M18AAP inhibitor: inactive; pPAFAH FP inh: inactive; PAFAH1B2 FP inh: 26; PAFAH1B3 inh: inactive; PAFAH2 inh: inactive; Pemphigus Ab inh: inactive

How did CCCc1ccc(S(=O)(=O)N/N=C\c2ccc3c(c2)OCO3)cc1 do in these assays?
M18AAP inhibitor: inactive; PAFAH1B2 FP inh: inactive; PAFAH1B3 inh: inactive; PAFAH2 inh: inactive; Pemphigus Ab inh: inactive

Screens deposited in PubChem by several laboratories.
